SMILES strings stand for the structures. About 3,000 (0.83%) of roughly 360,000 compounds were called active. The entries come from a sample that favours actives as a whole. Values without a mark were called inactive. No stated cut-off is given here; in the data, active means inhibition above about 38%; inactive means the rest.

This is an account of results in PubChem BioAssay AID651636 (Sanford-Burnham Center for Chemical Genomics, 2012).

In this test the target is G-protein coupled receptor 183 (Homo sapiens) (UniProt P32249). As to the kind of experiment: blockers of oxysterol-driven EBI2 arrestin signaling – cell-based, luminescence, 7a,25-OHC stimulation, uHTS, primary screen (AID 651636).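 Further: enzyme fragment complementation signal reports receptor beta-arrestin coupling in cells; 0% = agonist plus DMSO wells and 100% = wells without agonist.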 Conditions: EBI2 beta-arrestin recruitment, 7a,25-OHC stimulated, at 5 µM, stronger effect = higher value. (In general: Activated receptors often draw arrestin, which recruitment assays turn into a signal.)
Chain of G-protein coupled receptor 183 (Homo sapiens) (P32249 whole entry, looked up, the tested form may be a part): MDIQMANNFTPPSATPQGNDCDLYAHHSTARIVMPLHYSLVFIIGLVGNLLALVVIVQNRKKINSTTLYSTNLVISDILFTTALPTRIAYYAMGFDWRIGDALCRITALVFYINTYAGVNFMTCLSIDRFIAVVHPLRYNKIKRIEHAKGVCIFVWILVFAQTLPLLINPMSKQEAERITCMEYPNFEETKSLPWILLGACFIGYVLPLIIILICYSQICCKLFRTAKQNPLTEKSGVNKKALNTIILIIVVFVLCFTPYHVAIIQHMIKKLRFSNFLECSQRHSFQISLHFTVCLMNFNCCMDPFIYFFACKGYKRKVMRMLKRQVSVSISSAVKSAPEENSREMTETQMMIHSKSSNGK
Broadly, the inhibition is the drop in the measured response relative to a control, in per cent. With `O/N=C(\c1ccc2c(c1)OCCO2)C1CCCCC1`, the inhibition is 4.5%.
Turning to `CCOC(=O)c1cc(-c2nnc(-c3cc(OC)c(OC)c(OC)c3)o2)c(C)nc1C`, the inhibition is -9%.
On to `COc1cccc(-c2ccc3c(c2)N(Cc2ccccc2OC)C(=O)C(C)S3)c1` (configuration not stated), for which the inhibition was 27.4%.
The result for `COc1ccccc1NC(=O)CSc1nnc(Cc2cccn2C)n1-c1ccc(F)cc1` reads 9.51%; that for `COc1ccc(-c2cn(-c3ccc(OC)cc3)c(=S)[nH]2)cc1`, 86.5% (active).
In the case of `O=C(NNc1c2ccccc2nc2ccccc12)c1cc2ccccc2cc1O`, the inhibition was 44.6% (active).
The result for `CC(=O)NC1=NN(C(C)=O)C(C)(CCS(=O)(=O)c2ccc(Cl)c(Cl)c2)S1` (configuration not stated) reads -4.01%; that for `COc1ccc(N2CCN(c3ccc([N+](=O)[O-])nc3)CC2)cc1`, 6.82%; that for `Cc1ccc(S(=O)(=O)NCC(=O)N(CC(=O)NC2CCCCC2)Cc2ccco2)cc1`, -11.2%.
With `COc1ccc(CNC(=O)CN(c2ccc(OC)c(Cl)c2)S(=O)(=O)c2ccc(C)cc2)cc1`, the inhibition is 42% (active).
On to `C=CCOc1ccc(/C=C/C(=O)OCC(=O)NC(C)c2ccc(F)cc2)cc1` (configuration not stated), for which the inhibition was 29.1%.
`Cc1ccc(-c2nn(-c3ccccc3)cc2C(=O)Nc2cccc(S(=O)(=O)N3CCOCC3)c2)cc1`: the inhibition is 27.6%.
The result for `COc1cc(S(=O)(=O)N(Cc2cccs2)C2CC2)ccc1-n1cnnn1` reads 6.23%; that for `COc1cc(/C=C(\C#N)C(=O)Nc2ccc3ccccc3c2)c([N+](=O)[O-])cc1OC`, 49.6% (active).
Take `Nc1[nH][nH]c(=O)c1N=Nc1ccc2c(c1)OCO2`: the inhibition is -4.76%.
As to `CCc1ccc[n+](-c2nc([O-])sc2C=O)c1`, the inhibition was 7.04%.
For `O=C(CN1CCN(S(=O)(=O)c2ccc(Cl)s2)CC1)NCc1ccc(Cl)cc1`, the inhibition is 15.5%.
On to `CC(Oc1ccc(F)cc1)C(=O)N1CCN(c2ncccn2)CC1` (configuration not stated), for which the inhibition is -0.409%.
For the molecule `NCCCCC(C(=O)O)N(C(=O)OCc1ccccc1)C(=O)OCc1ccccc1` (configuration not stated), the inhibition was -5.81%.
The result for `Cc1ccc(S(=O)(=O)N2CCN(C(=O)COC(=O)c3c(C)cc(C)cc3C)CC2)c(C)c1` reads 3.87%.
Consider `COc1ccc(NC(=O)N2CCC(Cc3ccccc3)CC2)cc1`, for which the inhibition is 65.5% (active).
Turning to `Cc1ccc2oc(=O)c3cnn(CC(=O)N4CCN(c5ccccn5)CC4)c3c2c1`, the inhibition was 14.3%.
Consider `Cc1cc(C)c2c(=O)n3c(nc2c1)C(CC(C)C)NC(=O)c1cc2ccccc2cc1-3` (configuration not stated), for which the inhibition is 77.3% (active).
Take `CCCNC(=O)C1(C)CCN(C(=O)c2ccc(F)cc2Cl)C1` (configuration not stated): the inhibition is -4.71%.
The result for `CCC(C)(C)NC(=O)c1cc([N+](=O)[O-])ccc1N1CCCCC1` reads 79.2% (active); that for `O=c1[nH]c(CN2CCN(S(=O)(=O)c3ccc4c(c3)OCCO4)CC2)nc2sc3c(c12)CCCC3`, 38.3% (active); that for `Cn1c(=O)cc(SCC(=O)N2CCN(C(=O)c3ccco3)CC2)c2ccccc21`, -7.92%.
Consider `Cc1nc2ccc(C(=O)N3CCSCC3)cc2s1`, for which the inhibition is -12.2%.
The result for `Cc1c(CN2CCCC(C(=O)c3cccc(Cl)c3)C2)c(=O)n(-c2ccccc2)n1C` (configuration not stated) reads 5.82%; that for `CC(C)CCN1CCN(C/C=C/c2ccco2)CC1CCO` (configuration not stated), 2.4%.
In the case of `Cc1cccc(OCC(O)CN2CCN(S(=O)(=O)c3ccc(C)cc3C)CC2)c1` (configuration not stated), the inhibition was 54.6% (active).
The result for `Cc1ccc(O/C=C2\OC(=O)c3ccccc32)cc1` reads 55.5% (active).
As to `N#CC(=C1CCCC1)c1nc(-c2ccc(Cl)cc2)cs1`, the inhibition is 54.1% (active).
As for `COc1cccc(NC(=O)Cn2c3ccc(F)cc3c3nc4n(c(=O)c32)CCS4)c1`, the inhibition is 80.8% (active).
With `COc1ccc(N2C(=O)C(O)C2c2ccc(C)cc2)cc1` (configuration not stated), the inhibition is -10.7%.
As for `Cc1ccc(CSCCNC(=O)CN(c2ccc(F)cc2)S(C)(=O)=O)cc1`, the inhibition was 59% (active).
As to `CC1CC(C)CN(CCCNC(=O)Cn2ncc3c([nH]c4ccccc43)c2=O)C1` (configuration not stated), the inhibition was 5.19%.
As to `O=C(NCc1ccc(Cl)cc1)c1cc2c(nc3sccn32)s1`, the inhibition is 12.5%.
For the molecule `Cn1c(SCC(=O)OC2CCCCC2)nnc1-c1ccc(S(=O)(=O)N2CCCC2)cc1`, the inhibition is 0.352%.
Turning to `Cc1ccc(OCC(=O)N2CCN(S(=O)(=O)c3ccc(Cl)s3)CC2)cc1C`, the inhibition was 90% (active).
The result for `CCOC(=O)[C@]12CCCC=C1N(CCC1=CCCCC1)C(=O)[C@H](CC(=O)N1CCN(C(=O)c3ccco3)CC1)C2` reads -0.759%; that for `CC(C)[C@H](NC(=O)c1ccc(F)cc1)C(=O)OCC(=O)NC(=O)c1cccn1C`, -1.33%.
On to `Cc1[nH]nc(SCC(=O)NCC(C)C)c1[N+](=O)[O-]`, for which the inhibition is -0.06%.
The result for `O=C(CN1C(=O)NC2(CCCCC2)C1=O)N1CCN(C(=O)c2cccs2)CC1` reads -15.2%; that for `CNC(=O)C1CC(=O)N(c2ccc(OCC(=O)Nc3ccccc3C)cc2)C1` (configuration not stated), 2.34%; that for `O=C(CN1CCN(S(=O)(=O)c2ccc(Cl)s2)CC1)N1CCCCC1`, -6.5%.
The result for `COc1ccc(N(CC(=O)NCCSCc2cccc(Cl)c2)S(C)(=O)=O)cc1` reads -2.19%; that for `O=C(COc1ccc(Cl)cc1)NCCSc1ccccc1`, 26.9%.
Consider `CCOc1cc(-c2noc(CCC(=O)N3CCOCC3)n2)ccc1OC`, for which the inhibition was -2.72%.
With `O=C(c1cc2ccccc2s1)N1CCN(c2ccccn2)CC1`, the inhibition was 60.8% (active).
With `CCCCc1ccc(NS(=O)(=O)c2cccc(C(=O)N3CCCN(C)CC3)c2)cc1`, the inhibition is -4.46%.
For the molecule `COc1cc(/C=C(/NC(=O)c2ccccc2)C(=O)Nc2cccc(O)c2)c([N+](=O)[O-])cc1OC`, the inhibition is 5.05%.
For `c1ccc(C(c2ccccc2)N2CCN(Cc3nnnn3C3CCCCC3)CC2)cc1`, the inhibition is 60.9% (active).
For the molecule `CCNC(=O)COc1cc(C)c(Br)c(C)c1`, the inhibition was -7.22%.
For `O=C(Nc1ccc2c(c1)CCC2)c1cccc(S(=O)(=O)N2CCN(c3ccc(F)cc3)CC2)c1`, the inhibition is -5.81%.
Consider `O=C(O)/C=C/C(=O)NNc1ccc([N+](=O)[O-])cc1`, for which the inhibition is -16.6%.
Turning to `Cc1ccc(S(=O)(=O)N2[C@@H](Cc3ccccc3)CO[C@H]2CC(=O)OCc2ccccc2)cc1`, the inhibition was 23%.
The result for `COc1ccccc1C(=O)N1C(CC(=O)Nc2ccccc2C)C(=O)NC2CCCCC21` (configuration not stated) reads 3.5%.
With `CCN(CC)c1ccc(S(=O)(=O)N2CCCCC2)cc1NC(=O)C1=COCCO1`, the inhibition was 1.67%.
Consider `Cc1ccc(-n2ncc3c2ncn2nc(-c4ccco4)nc32)c(C)c1`, for which the inhibition is -1.3%.
The result for `CC(C)C[C@@H]1COc2cc(N3CCC[C@@H]3CO)ccc2S(=O)(=O)N1` reads -0.978%.
Turning to `CCCCn1nnnc1C(c1cccc(OC)c1OC)N1CCN(C/C=C/c2ccccc2)CC1` (configuration not stated), the inhibition is 24.9%.
Take `CCOc1cc(-c2conc2N)cc(OCC)c1OCC`: the inhibition is 7.1%.
For the molecule `CCN(CC(=O)NCc1cccs1)C(=O)/C=C/c1ccc(C)cc1`, the inhibition is 92% (active).
The result for `O=C(CN1CCOCC1)Nc1c2c(nc3c1CCC3)CCC2` reads 7.47%.
The result for `Cc1c(C)c2ccc(OCC(=O)N3CCN(c4cccc(Cl)c4)CC3)cc2oc1=O` reads 11.5%; that for `COC(=O)[C@]12CCCCC=C1N(Cc1ccc3c(c1)OCO3)C(=O)[C@H](CC(=O)NCc1cccs1)C2`, 0.7%; that for `Cn1c(=O)c(=O)n(C)c2cc(S(=O)(=O)CCC(=O)N3CCCCC3)ccc21`, -3.96%.
For the molecule `CCOC(=O)/C=C/CN(C(=O)OC(C)(C)C)S(=O)(=O)N1CC=CC1`, the inhibition is 0.259%.
On to `COCCCNc1ccn2nc(-c3ccc(CC(C)C)cc3)cc2n1`, for which the inhibition is 36.9%.
As for `O=C(NCCNc1ccc([N+](=O)[O-])cc1)c1cccc2c(Br)cccc12`, the inhibition is 44.2% (active).
With `CCN(CC)S(=O)(=O)c1cccc(C(=O)NCC(=O)OCC(=O)NCc2ccccc2)c1`, the inhibition is -10.4%.
On to `O=C(NCc1ccc(Cl)cc1)C(=O)NCC1CCCN1S(=O)(=O)c1cccs1` (configuration not stated), for which the inhibition was -11.1%.
On to `O=C1C=C(c2cc(C(F)(F)F)cc(C(F)(F)F)c2)C[C@@H](c2ccc3c(c2)OCO3)C1`, for which the inhibition is 14%.
The result for `CCC(=O)Nc1ccccc1C(=O)N1CCN(Cc2ccccc2)CC1` reads -10.6%; that for `COCCCN(C(=O)Cn1ncc2c(=O)oc3ccc(C)cc3c21)C(C)c1ccncc1` (configuration not stated), -3.25%.
The result for `COc1ccc(NC(=O)N2CCCC(C(=O)Nc3ccccc3OC)C2)cc1` (configuration not stated) reads 18.7%; that for `C/C(=N/NC(=O)CN1CCN(S(=O)(=O)c2ccc(Br)cc2)CC1)c1ccncc1`, 6.8%; that for `Cc1ccc(CN2CC(C(=O)NNC(=O)Cn3ccc(C(F)(F)F)n3)CC2=O)cc1` (configuration not stated), 7.75%.
Take `CCc1ccccc1NC(=O)NCCN1CCCCC1`: the inhibition was 4.39%.
In the case of `CC1=C(C(=O)N(C(C)C)C(C)C)CC(CC(=O)NCC2CCCCC2)C(=O)N1Cc1ccccc1` (configuration not stated), the inhibition is 3.31%.
The result for `CC(=O)c1ccc(S(=O)(=O)N2CCN(c3nc4c(C)c(C)ccc4cc3C#N)CC2)cc1` reads 15.8%; that for `C=CCn1c(C(C)NC(=O)CC)nc2ccccc21` (configuration not stated), -24.2%; that for `CCN1CCN(C(=O)CCN2C(=O)c3ccccc3C2=O)CC1`, 5.39%.
The result for `C/C(=N\NC(=O)C1(C)CC1(Br)Br)c1ccc(C)cc1C` (configuration not stated) reads 4.16%; that for `COc1ccccc1N1CCN(C(=O)Cn2nnc(-c3cccs3)n2)CC1`, -14.3%.
As to `Cc1cccn2c(=O)c3cc(C(=O)NC4CCCCC4)sc3nc12`, the inhibition is 8.11%.
